{"source": "ChEMBL document CHEMBL3988442", "about": "“University of Dundee, Small-Polar-MMV Screening Library” (2021)", "note": "Hit rate of the full screen: of about 65,000 compounds, about 65 (0.1%) showed an effect of 50% or more. Many of the other results were omitted from the sample, so strong results are more common in it than they were."}
{"target": "Tryptophan--tRNA ligase (Mycobacterium tuberculosis (strain ATCC 25618 / H37Rv)) (UniProt P9WFT3)", "sequence (P9WFT3 whole entry)": "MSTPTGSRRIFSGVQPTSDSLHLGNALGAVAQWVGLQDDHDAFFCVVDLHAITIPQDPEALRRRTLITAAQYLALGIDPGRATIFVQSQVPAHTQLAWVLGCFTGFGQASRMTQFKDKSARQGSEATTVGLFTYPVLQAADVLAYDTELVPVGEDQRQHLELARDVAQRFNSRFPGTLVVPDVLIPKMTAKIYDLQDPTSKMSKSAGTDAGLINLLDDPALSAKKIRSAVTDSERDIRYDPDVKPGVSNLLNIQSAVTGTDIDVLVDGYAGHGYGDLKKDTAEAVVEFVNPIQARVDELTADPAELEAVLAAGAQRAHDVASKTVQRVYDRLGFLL", "experiment": "Biochemical assay for Mt-TrpRS", "assay_type": "functional", "set-up": "scale not given: direction of the effect not stated beside the values", "details": "10 µM", "units": {"Percent Effect": "%"}}
{"molecule": "Cc1ccccc1CNC(=O)N1C[C@H]2C[C@H](C(=O)N3CCCC3)[C@@H](C1)O2", "Percent Effect": -2.16}
{"molecule": "C=Cn1ncc(CN2CCC(c3ncc(Cl)cc3S(C)(=O)=O)CC2)c1C", "Percent Effect": 67.3}
{"molecule": "c1ccc(Cn2cc(CNCC3CNc4ccnn4C3)cn2)cc1", "note": "(stereo unspecified)", "Percent Effect": 62.4}
{"molecule": "COc1ccc(C[C@H]2CN(c3cc(OC)ncn3)CC[C@H]2OC)cc1", "Percent Effect": 5.86}
{"molecule": "Cc1cccnc1NCCNC(=O)c1cnc(-c2ccccn2)nc1O", "Percent Effect": 2.7}
{"molecule": "CN(Cc1nnc2n1CCC2)C(=O)c1ccc2c(c1)OCO2", "Percent Effect": -1.84}
{"molecule": "CC(=O)N1CC2(CCN(Cc3ccc(Cl)cc3)CC2)Cc2ccccc21", "Percent Effect": -5.45}
{"molecule": "Cc1cccc(CN2CC[C@@H]3[C@@H]2CCN3C(=O)c2cc(C)on2)n1", "Percent Effect": -0.968}
{"molecule": "Cc1nnc([C@@]23CCO[C@@H]2CCN(S(C)(=O)=O)C3)o1", "Percent Effect": 14.4}
{"molecule": "NC[C@H]1CC[C@H](c2c(C(N)=O)sc3ccccc32)CC1", "Percent Effect": -6.86}
{"molecule": "c1cncc(CN2CC[C@H]3O[C@@H](COCC4CCOCC4)CC[C@H]32)c1", "Percent Effect": -0.469}
{"molecule": "CC(C)(C)c1nc(CN2CCC(c3ccnn3CCO)CC2)no1", "Percent Effect": 23.6}
{"molecule": "Cc1nn(C)c2c(=O)n(CC(=O)NCCC3=CCCCC3)ccc12", "Percent Effect": 2.33}
{"molecule": "CN(C)C(=O)N[C@H]1CN(Cc2ccc3c(c2)OCO3)[C@@H]2CCCO[C@H]12", "Percent Effect": -1.66}
{"molecule": "CC(C)NC(=O)N(C)C(c1cccc(F)c1)c1ccccn1", "note": "(stereo unspecified)", "Percent Effect": -3.48}
{"molecule": "COCCc1noc(CN(C)C2CCCN(c3cccnn3)C2)n1", "note": "(stereo unspecified)", "Percent Effect": 67.5}
{"molecule": "COCCNC(=O)[C@H]1C[C@@H]2CCN(c3ccccc3)C[C@H]2O1", "Percent Effect": 6.99}
{"molecule": "Cc1nn(C)c(N(C)C)c1CNCCNS(C)(=O)=O", "Percent Effect": -3.19}
{"molecule": "Cc1nnc2n1CCN(CC(=O)N1CCc3ccccc3C1)C2", "Percent Effect": 18.8}
{"molecule": "CC(NCc1c(C(C)C)nn(C)c1N1CCOCC1)C(N)=O", "note": "(stereo unspecified)", "Percent Effect": -6.01}
{"molecule": "CC(=O)Nc1ccc(CN2C[C@H]3CC[C@@H]2CN(c2ncccn2)C3)cc1", "Percent Effect": 3.06}
{"molecule": "Cc1oncc1C(=O)N1C[C@H]2CCCC(N(C)Cc3cccs3)[C@H]2C1", "note": "(stereo partly specified)", "Percent Effect": 0.971}
{"molecule": "O=C(NS(=O)(=O)c1cccnc1)C1CC(c2ccccc2)=NO1", "note": "(stereo unspecified)", "Percent Effect": 54.1}
{"molecule": "CC(C)OCCCNC(=O)CS(=O)(=O)Cc1ccc(C(C)C)cc1", "Percent Effect": 2.32}
{"molecule": "Cc1ncsc1C(=O)NC1CCN(CCC#N)CC1", "Percent Effect": 57.5}
{"molecule": "Cc1ccc(N2C[C@H](C(=O)N3CCOCC3)[C@@H]3CCO[C@@H]3C2)nn1", "Percent Effect": -1.89}
{"molecule": "CN(Cc1cccnc1)C[C@H]1OC[C@@H]2CCN(C(=O)C3CC3)C[C@@H]21", "Percent Effect": -1.23}
{"molecule": "CC(C(=O)NCc1ccc(N2CCCCCC2)nc1)S(C)(=O)=O", "note": "(stereo unspecified)", "Percent Effect": -1.98}
{"molecule": "Cc1cc(CN2CCN(C(=O)NCc3ccco3)CC2)no1", "Percent Effect": 70.1}
{"molecule": "c1cc(CNCC2CNc3ccnn3C2)cc(Cn2cccn2)c1", "note": "(stereo unspecified)", "Percent Effect": 2.73}
{"molecule": "Fc1cccc(-c2nc(CN3CCCC3Cn3cccn3)co2)c1", "note": "(stereo unspecified)", "Percent Effect": 74.9}
{"molecule": "CC(C(=O)NCc1ccc(N2CCCC2)nc1)S(C)(=O)=O", "note": "(stereo unspecified)", "Percent Effect": 59.5}
{"molecule": "CN(Cc1nnc2n1CCC2)C(=O)c1ccc2c(c1)OCCO2", "Percent Effect": 69.5}
{"molecule": "Cn1cc(CCN2CCOC(CNc3cccnn3)C2)cn1", "note": "(stereo unspecified)", "Percent Effect": 66}
{"molecule": "Cc1cnn(CC2CCCN2Cc2nc(C)c3ccccc3n2)c1", "note": "(stereo unspecified)", "Percent Effect": 0.13}
{"molecule": "CCS(=O)(=O)NCCCNCc1c(C)nn(C)c1N(C)C", "Percent Effect": 51.9}
{"molecule": "COc1cccc(F)c1CN1CCC(c2nccc(C)n2)C1", "note": "(stereo unspecified)", "Percent Effect": -3.03}
{"molecule": "Fc1ccc(-c2nc(CN3CCCC3Cn3cncn3)co2)cc1", "note": "(stereo unspecified)", "Percent Effect": 53.9}
{"molecule": "CS(=O)(=O)N1C[C@@H]2OCC(=O)N(CC3CCC3)[C@@H]2C1", "Percent Effect": -0.527}
{"molecule": "CCCN1CCCN(c2ccc(-n3ccc(C)n3)nn2)CC1", "Percent Effect": -6}
{"molecule": "c1cnc(-c2nc(CN3CCCC(Cn4cncn4)C3)cs2)nc1", "note": "(stereo unspecified)", "Percent Effect": -1.17}
{"molecule": "COCCN1CCC(NCc2cc(F)ccc2F)C1", "note": "(stereo unspecified)", "Percent Effect": 12.2}
{"molecule": "CC(=O)N1CCN(C(=O)c2cc(C(C)C)no2)[C@H]2CS(=O)(=O)C[C@H]21", "Percent Effect": -1.55}
{"molecule": "CCc1nc(CN(C)C2CCCN(c3cccnn3)C2)no1", "note": "(stereo unspecified)", "Percent Effect": 10.3}
{"molecule": "c1cnc(N2CCO[C@H]3CN(Cc4ccsc4)C[C@H]32)nc1", "Percent Effect": -4.69}
{"molecule": "COCC(=O)N1C[C@@H](c2cccc(F)c2)[C@H]2[C@H]1CCCCCN2C(C)=O", "Percent Effect": 9.95}
{"molecule": "O=C(O)CCC(=O)N1CCC(c2noc3cc(F)ccc23)CC1", "Percent Effect": 1.33}
{"molecule": "c1ccc(CN2CC[C@@H]3O[C@@H](COCCN4CCCC4)CC[C@@H]32)nc1", "Percent Effect": 1.72}
{"molecule": "CC[S+](CC)[c-]1c(=O)[nH]c(=O)n(Cc2ccc(F)cc2)c1=O", "Percent Effect": -5.58}
{"molecule": "O=C([C@H]1CN(Cc2nccs2)C[C@H]2OCC[C@@H]12)N1CCCC1", "Percent Effect": 4.93}
{"molecule": "Cn1ncc2c(N3CCCN4CCC[C@H]4C3)nc(C(C)(C)C)nc21", "Percent Effect": 2.18}
{"molecule": "Cn1cc(CN2CCO[C@H]3CN(Cc4ccco4)C[C@H]32)cn1", "Percent Effect": -5.69}
{"molecule": "CCNC(=O)[C@@H]1C[C@@H](N)CN1C(=O)c1cc2ccccc2[nH]1", "Percent Effect": 2.18}
{"molecule": "O=C1CO[C@@H]2CN(S(=O)(=O)c3ccccc3)C[C@H]2N1CC1CC1", "Percent Effect": 4.3}
{"molecule": "Cn1nc(C#N)c2c1CN(C(=O)c1cccnc1)CCC2", "Percent Effect": 11.1}
{"molecule": "O=C(NCC1=CCCCC1)C(c1cccnc1)N1CCOCC1", "note": "(stereo unspecified)", "Percent Effect": -0.187}
{"molecule": "COCCN1CCC(NCc2ccc(F)cc2F)C1", "note": "(stereo unspecified)", "Percent Effect": 83.4}
{"molecule": "COc1ccc2nnc(CCCC(=O)NCc3cccn3C)n2n1", "Percent Effect": 1.21}
{"molecule": "Cc1ccc(CN2CC(C(=O)NC(C)C)C3(CCOCC3)C2)s1", "note": "(stereo unspecified)", "Percent Effect": 0.402}
{"molecule": "O=C(C1CC1)N1CC[C@H]2[C@@H]1CCC(=O)N2c1ccccc1", "Percent Effect": 6.13}
{"molecule": "Cc1nnc(NC(=O)NC(C)Cn2cccn2)s1", "note": "(stereo unspecified)", "Percent Effect": -5.8}
{"molecule": "CC(=O)N1[C@H](CN(C)C)C[C@@H]2CN(C(=O)c3cccn3C)CC[C@@H]21", "Percent Effect": -8.29}
{"molecule": "CN(C)C(=O)c1cncnc1-c1ccc(CNC(=O)C2CCCO2)cc1", "note": "(stereo unspecified)", "Percent Effect": 59.1}
{"molecule": "c1ccc(CN2C[C@H]3CCC[C@@]3(COCC3CC3)C2)nc1", "Percent Effect": -0.775}
{"molecule": "C=C1C(C)(C)[C@H]2CC[C@]1(C(=O)N1CCC(n3cc(CCO)nn3)CC1)C2", "Percent Effect": 1.01}
{"molecule": "CCc1cnc(N2C[C@H]3C[C@H](C(=O)NCC(C)C)[C@@H](C2)O3)nc1", "Percent Effect": 1.95}
{"molecule": "Cn1nc(C#N)c2c1CN(C(=O)c1ccnnc1)CCC2", "Percent Effect": 4.65}
{"molecule": "Cc1ccc(CNCc2nnc3n2CC(C(F)(F)F)CC3)o1", "note": "(stereo unspecified)", "Percent Effect": -0.327}
{"molecule": "Cc1nn(C)c(N(C)C)c1CNCCCN(C)S(C)(=O)=O", "Percent Effect": -0.817}
{"molecule": "Cc1ccc(O)c(CNc2cccc(OCCF)c2)n1", "Percent Effect": -4.08}
{"molecule": "O=C(c1ccno1)N1CCN2C(=O)N(Cc3ccc(F)cc3)C[C@H]2C1", "Percent Effect": 0.0753}
{"molecule": "CCn1cnnc1C1CCN(C(=O)c2cc3c(s2)CCCC3)CC1", "Percent Effect": -7.73}
{"molecule": "N#Cc1ccsc1N1CCC(Sc2ccncc2)C1=O", "note": "(stereo unspecified)", "Percent Effect": 4.7}
{"molecule": "COc1cccc(S(=O)(=O)NC(=O)C2CC(c3ccccc3)=NO2)c1", "note": "(stereo unspecified)", "Percent Effect": 0.405}
{"molecule": "CCn1nnnc1-c1cccc(NCc2nc(C)ccc2O)c1", "Percent Effect": -6.59}
{"molecule": "Cc1nn(C)c(C)c1C1COCCN1C(=O)c1ccc(Cl)o1", "note": "(stereo unspecified)", "Percent Effect": 80.8}
{"molecule": "CNC(=O)c1nc(CN2CCOC(C(F)(F)F)C2)no1", "note": "(stereo unspecified)", "Percent Effect": 69.6}
{"molecule": "CCN(CC)CC(=O)N(C)C(c1cccc(F)c1)c1ccccn1", "note": "(stereo unspecified)", "Percent Effect": 0.435}
{"molecule": "CN(Cc1ccco1)[C@@H]1CN(Cc2ccc(F)cc2)[C@@H]2CCCO[C@H]12", "Percent Effect": -5.38}
{"molecule": "CC(C)CC(=O)N1C[C@H]2CCCN(S(=O)(=O)c3ccc(Cl)s3)[C@H]2C1", "Percent Effect": -3.18}
{"molecule": "CNC(=O)N1CC[C@@H]2CN(CCc3cccc(OC)c3)S(=O)(=O)[C@@H]2CC1", "Percent Effect": -3.31}
{"molecule": "N#Cc1cn[nH]c1NCc1cc(Br)ccc1O", "Percent Effect": 288}
{"molecule": "O=C(NCc1ccccc1)N1C[C@H]2CCN[C@H]2C1", "Percent Effect": 2.62}
{"molecule": "Cn1ccnc1CN1CCN2C[C@H](Oc3ccccc3)C[C@H]2C1", "Percent Effect": 2.44}
{"molecule": "CCC(CC)c1nnc(NC(=O)NC(C)Cn2cccn2)s1", "note": "(stereo unspecified)", "Percent Effect": 69.6}
{"molecule": "Cc1ncoc1C(=O)N1C[C@H]2CCC[C@@]2(COCC2CCOCC2)C1", "Percent Effect": -1.66}
{"molecule": "CCn1c(C(=O)N2CCN(CC(C)O)CC2)cc2ccccc21", "note": "(stereo unspecified)", "Percent Effect": 0.24}
{"molecule": "O=C(c1ccnnc1)N1C[C@@H]2C[C@@H](c3nc(C4CC4)cs3)O[C@@H]2C1", "Percent Effect": 2.42}
{"molecule": "Cn1cnnc1C1CCN(C(=O)CCCOc2ccccc2)CC1", "Percent Effect": -0.13}
{"molecule": "Cn1nc(C#N)c2c1CN(C(=O)c1ccco1)CCC2", "Percent Effect": 50.1}
{"molecule": "CCc1cnc(N2C[C@H]3C[C@H](C(=O)NC4CCC4)[C@@H](C2)O3)nc1", "Percent Effect": -1.02}
